Rows were chosen to be rich in hits. Some 3.3% of all compounds tested hit in one or more screens of this group.
Luc counter: Kinase-Glo luciferase inhibition (counter-screen); Potency, µM (titrated, usually from 38.3 µM), most hits filed as inhibitors; Kinase-Glo luciferase, ATP luminescence, 8 min; hit rate 0.28% among 200,000; AID 1379; also: nearly all actives have a fitted effect of over 60% in size
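Luminescence was the read-out, taken after 8-minute incubation at ambient temperature. Luciferase turned over luciferin with 10 uM ATP in imidazole pH 7.2 buffer containing KCl, MgCl2, Tween 20 and BSA.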
Tau ThT inhib: inhibitors of human tau fibril formation, thioflavin T binding | P10636 | recombinant tau K18 P301L, heparin-induced fibrillization, ThT fluorescence | Potency, µM (doses to about 57.4 µM), usual class: inhibitors | hit rate 2.1% among 270,000 | AID 1460; also: nearly all actives have a fitted effect of over 55% in size
Target sequence (P10636 561-689 P618L limits assumed): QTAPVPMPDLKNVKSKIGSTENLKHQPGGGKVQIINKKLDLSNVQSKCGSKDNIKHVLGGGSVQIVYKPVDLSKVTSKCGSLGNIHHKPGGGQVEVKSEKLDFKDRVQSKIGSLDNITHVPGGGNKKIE
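In this qHTS, human K18 P301L tau is incubated with compound and heparin for 6 hr at 37 C, and Thioflavin T fluorescence then reports fibril load.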
NPSR antag: antagonists of human neuropeptide S receptor cAMP signaling; Q6W5P4; hit rate 1% among 220,000; AID 1461; Potency, µM (highest dose often 38.3 µM), most hits filed as inhibitors; CHO-NPSR cells, cAMP TR-FRET, antagonist mode; also: nearly all actives have a fitted effect of over 50% in size
Target sequence (Q6W5P4 whole entry, looked up): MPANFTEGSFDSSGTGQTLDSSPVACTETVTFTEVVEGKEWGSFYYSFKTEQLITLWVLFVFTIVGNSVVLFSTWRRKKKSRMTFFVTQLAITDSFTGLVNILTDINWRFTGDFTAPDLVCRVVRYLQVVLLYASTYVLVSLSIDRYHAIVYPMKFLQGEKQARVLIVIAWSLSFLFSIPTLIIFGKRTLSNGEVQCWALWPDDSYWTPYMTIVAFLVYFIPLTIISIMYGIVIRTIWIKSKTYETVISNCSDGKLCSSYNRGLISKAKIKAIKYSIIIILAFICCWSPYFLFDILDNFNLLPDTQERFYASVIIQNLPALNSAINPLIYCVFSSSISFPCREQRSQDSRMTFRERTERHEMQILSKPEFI
Tau fluor counter: counter-screen for tau fibril formation inhibitors; tau K18 P301L Alexa594 fluorescence, heparin fibrillization; Potency, µM (doses to about 57.7 µM); hit rate 0.93% among 280,000; AID 1463; also: nearly all actives have a fitted effect of over 55% in size
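Human tau K18 P301L (15 uM unlabeled, 0.24 uM Alexa 594-labeled) in 100 mM sodium acetate pH 7 with 20 uM heparin, 6 hr at 37 C. ThT 30 uM added, 1 hr ambient; Alexa 594 FP and total fluorescence read at 555/632 nm.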
Tau FP inhib: tau fibrillization inhibition (FP); hit rate 0.39% among 280,000; K18 P301L tau heparin fibrillization, Alexa594 FP, 6 h; Potency, µM (titrated, usually from 57.7 µM), usual class: inhibitors; P10636; also: nearly all actives have a fitted effect of over 55% in size
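FP of Alexa 594-tau after heparin (20 uM) induction. Substrate: human K18 P301L, 15 uM unlabeled, 0.24 uM labeled. Buffer 100 mM sodium acetate pH 7. 6 hr, 37 C.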
Hits are given with their value; i = inactive; ? = inconclusive; nt = not tested or not shown; [ ] = dose if it differs, or a comment. Calls follow the shape of the dose curve; as a rule, active = well fitted curve in the direction sought with a large enough effect; inconclusive = small, poorly fitted or top-dose-only effect, or another doubt; inactive = no such curve, though single readings can be large; an effect the other way counts as inactive or inconclusive.

SMILES | Luc counter | Tau ThT inhib | NPSR antag | Tau fluor counter | Tau FP inhib
COc1ccc2nc3sc(C(=O)NCc4cccs4)c(N)c3cc2c1 | i | 16µM | i | ? | i
O=C(NC(Cc1c[nH]c2ccccc12)C(=O)Nc1ccc(F)c([N+](=O)[O-])c1)c1cccs1 (stereo not drawn) | i | ? | ? | 15.8µM[quencher] | i
O=C(Nc1nc2ccc(SC(F)F)cc2s1)c1ccc(NS(=O)(=O)c2ccc(F)c(F)c2)cc1 | i | ? | 13µM | ? | 13µM
Cc1nc(CSc2nnc(N)s2)cs1 | i | i | i | i | i
CSC1=C(C#N)C(c2ccccc2Cl)C2=C(N1)c1ccccc1C2=O (stereo not drawn) | i | 28µM | ? | ? | ?
Cc1ccc(NS(=O)(=O)c2ccc3nc(-c4ccccc4)[nH]c3c2)c(Cl)c1 | nt | i | nt | ? | 14.1µM
Clc1ccc(/C=N/NC2=Nc3cccc4cccc2c34)cc1 | i | 2.8µM | i | i | i
CC1=NN(c2ccc(Cl)cc2)C(=O)/C1=C\c1cccn1-c1ccc(S(N)(=O)=O)cc1 | i | 7.1µM | i | 11µM[quencher] | i
CN(C)c1ccc(/C=C2\SC(=O)N(CCc3nnc(N)s3)C2=O)cc1 | nt | ? | i | i | i
COc1ccc(Cl)cc1NC(=O)CSc1nc(=O)n(Cc2ccco2)c2c1CCC2 | nt | ? | nt | i | i
CN1CSC2=C(C#N)C(c3cccc(OCc4ccccc4)c3)CC(=O)N2C1 (stereo not drawn) | i | ? | i | i | ?
C[n+]1cccc2c(Br)ccc([O-])c21 | nt | 14µM | i | ? | ?
O=C(NC(Cc1c[nH]c2ccccc12)C(=O)Nc1ccc(OC(F)(F)F)cc1)c1cccs1 (stereo not drawn) | i | i | i | 7.94µM[quencher] | ?
Cc1ccc(/C=C(\C#N)c2nc(-c3cc4c(ccc5ccccc54)oc3=O)cs2)cc1 | nt | i | nt | i | i
CC(CNc1ccccc1O)C(=O)O (stereo not drawn) | i | 28.2µM | i | ? | ?
O=c1cc(-c2ccccc2)[nH]c2[nH]n(-c3ccccc3)c(=O)c12 | i | 20µM | i | i | ?
O=C(N=Nc1c(O)[nH]c2ccccc12)c1ccco1 | 10µM | ? | i | i | i
COc1ccccc1N1CCN(S(=O)(=O)c2ccc3nc(-c4ccccc4)[nH]c3c2)CC1 | i | i | i | ? | 22.4µM
O=C(Nc1sc2c(c1C(=O)Nc1cccc(Cl)c1)CCCC2)c1cccs1 | nt | 11.2µM | nt | i | ?
COc1ccc(COc2cc(-c3cccc(OC)c3)nc3ccc(N)cc23)cc1 | i | ? | i | 13µM[quencher] | ?
N=c1ccn2c(n1)O[C@H]1[C@@H](OP(=O)(O)O)[C@H](CO)O[C@H]12 | i[7.66 µM] | nt | nt | nt | nt
CCCCCCCCCn1c2c(c(=N)c3c1CCC3)CCC2 | i | i | 7.9µM | i | i
CCSc1nn(CC(=O)Nc2ccc(C(=O)OC)cc2)c(N)c1S(=O)(=O)c1ccc(C)cc1 | nt | i | nt | ? | 25µM
COc1ccc(OCCC(=O)Nc2nccs2)cc1 | i | i | i | i | i
CCOC(=S)SCC(=O)O | i[7.66 µM] | nt | nt | nt | nt
SMILES | Luc counter | Tau ThT inhib | NPSR antag | Tau fluor counter | Tau FP inhib
CN(C)S(=O)(=O)c1cccc(NC(=S)Nc2ccc(Cl)cc2Cl)c1 | i | i | i | i | i
COc1ccc(CNC(=O)CN2C(=O)COc3ccc(S(=O)(=O)N4CCCCCC4)cc32)cc1 | nt | i | nt | i | i
Cn1cc(C(=O)Nc2ccc(F)c(Cl)c2)cn1 | i | i | i | i | i
Nc1cccc2c1C(=O)N(C(=O)/C=C/c1cccc(F)c1)C2=O | i | 14µM | i | i | ?
Cc1cc(C)cc(C(=O)Nc2ccc(N3CCCC3)cc2)c1 | i | i | i | i | i
COCn1c2ccccc2c2nnc(C(C)=O)nc21 | nt | i[11.5 µM] | nt | i[11.6 µM] | i[11.6 µM]
Cc1nn(-c2ccccc2)c2c1C1(C(=O)N(C)c3ccccc31)C(C#N)=C(N)O2 (stereo not drawn) | i | 22µM | i | ? | ?
O=C1CC(=O)N(Cc2cccs2)C(=O)N1 | i | 20µM | i | i | ?
O=C1C2=C(Nc3ccccc3SC2c2ccco2)c2ccccc21 (stereo not drawn) | i | 13µM | ? | 16µM[quencher] | ?
O=C1C=C(NCc2ccc(Cl)cc2)CC(c2ccco2)C1 (stereo not drawn) | i | i | i | i | i
O=C(Nc1ccc(Cl)c([N+](=O)[O-])c1)c1ccc(NCCCN2CCOCC2)c([N+](=O)[O-])c1 | i | 2.5µM | i | i | i
Cc1cc[n+](-c2[nH]c(=O)sc2/C=N/N=C(\[O-])CCn2c3ccccc3c3ccccc32)cc1 | nt | 28µM | i | ? | ?
CN1CC(=O)N(CC(=O)N2CCC(Cc3ccccc3)CC2)C1=O | i | i | i | i | i
COc1ccc(CNC(=O)Cc2ccc(NC(=O)N3CCSc4ncccc43)cc2)cc1OC | nt | i | nt | i | i
c1ccc(-c2ccc3c(c2)NCCN3)cc1 | nt | ? | i | ? | i
COc1cccc(/C=N/Nc2ccc(S(=O)(=O)O)cc2)c1O | ? | ? | i | i | i
COc1ccc(-c2nc3sc(CCNC(=O)C(=O)Nc4c(C)cccc4C)c(C)n3n2)cc1 | nt | i | nt | i | i
O=C(CSc1ccccc1)Nc1nnc(COc2ccc(Cl)cc2)s1 | i | 28µM | i | ? | ?
CCSc1nc2ccccc2n1C(=O)/C=C/c1ccc(OC)c(OC)c1 | i | 7.9µM | i | i | 7.9µM
COc1ccc(Nc2ccccc2N)cc1 | i | ? | i | i | ?
O=c1ccsn1Cc1ccccc1 | i | 10µM | i | i | 14µM
CCC1CN(C(=O)N2CCC(C(=O)NCc3cccs3)CC2)c2ccccc2O1 (stereo not drawn) | nt | i | nt | ? | i
N#Cc1c(-c2ccccc2)nc(SCc2nc(N)nc(N3CCCCC3)n2)[nH]c1=O | i | i | 6.31µM | i | i
N=C1C=CC=C2C1=NC1(CCCCC1)N2O | i | 25µM | ? | i | ?
Cc1csc2nc(-c3cccc(NC(=O)c4ccc(S(N)(=O)=O)cc4)c3)cn12 | nt | i | nt | i | i
CC(=O)Nc1sc(N/N=C\c2ccc(O)cc2)nc1-c1cccs1 | nt | 14µM | i | ? | i
CCOC(=O)C1Oc2ccccc2C(c2ccccc2)=C1C(C)=O (stereo not drawn) | i | i | nt | i | i

Source: PubChem BioAssay
